Experimental data published in PubChem BioAssay (NCATS).
Inconclusive results are not listed. Unmarked numbers belong to inactive results. The source made the active and inactive calls. Calls follow the shape of the dose curve; as a rule, active = well fitted cell-killing curve with a large enough effect; inconclusive = small, poorly fitted or top-dose-only effect, or effect the other way; inactive = flat fitted curve, though single readings scatter.

Tested on: CASKI
Test: Primary qHTS to identify gynecologic anti-cancer compounds using libraries of approved drugs and bioactive compounds (AID 1345084); also: nearly all actives have a fitted effect of over 55% in size
Settings: Gynecologic cancer cell panel viability, ATPlite luminescence, 48 h; series mostly up to 57.5 µM; activity change, negative = cytotoxicity: at the top concentration
Method in brief: (§1)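 Cells, 1,000 per well, plated 16 h, then exposed 48 h at 37 C to compounds. Viability by ATPlite luminescence after 15 min at room temperature.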
% is scaled to controls: 0 for no effect and ±100 for the full control effect; potency is read from the fitted curve at half-maximal effect.

SMILES | activity change, negative = cytotoxicity | Potency
Cc1ccc(C2(COC(=O)C(C)C)CO2)c(OC(=O)C(C)C)c1 (configuration not stated) | -12.6% [at 38.5 µM] | 
CC1(C)CC23[C@@H]4CC(=O)[C@@H]2COC(=O)[C@@H]3CC[C@H]41 | 0.941% | 
COc1cc2ncnc(Oc3cccc(NC(=O)Nc4cc(C(C)(C)C(F)(F)F)on4)c3)c2cc1OC | -5.18% | 
O=C(NNc1ccccc1)c1ccncc1 | -1.52% | 
CN(CCCNC(=O)c1ccc2nc3c(c(Cl)c2c1)CCCC3)Cc1ccccc1 | -1.83% | 
C=CC(=O)Nc1cc(Nc2nccc(-c3cn(C)c4ccccc34)n2)c(OC)cc1N(C)CCN(C)C |  | 14.1 µM (active)
OCC(Cc1ccccc1)Nc1nc(Oc2ccc3c(c2)CCC3)nc2c1ncn2Cc1ccc(-c2ccccc2)cc1 (configuration not stated) | -5.43% | 
O=C(NC(NC(=S)Nc1ccc(F)c([N+](=O)[O-])c1)C(Cl)(Cl)Cl)C(c1ccccc1)c1ccccc1 (configuration not stated) | -4.56% [at 25.3 µM] | 
Cc1[nH]c(/C=C2\C(=O)Nc3ccc(F)cc32)c(C)c1C(=O)NC[C@H](O)CN1CCOCC1 | -7.48% | 
CC1CCC2C(=CCC(O)C2(C)C)C1(C)Cc1c(O)cc(CO)c(C=O)c1O (configuration not stated) | -2.99% [at 38.5 µM] | 
COc1ccc(CNC(=O)Nc2ncc([N+](=O)[O-])s2)cc1 | -4.87% | 
O=C(NCc1ccc(Oc2ccccc2)cc1)c1nc(-c2cc(Br)c(O)c(Br)c2)no1 | 26.3% | 

Tested on: Es-2
Test: as above
Settings: Gynecologic cancer cell panel viability, ATPlite luminescence, 48 h; series mostly up to 57.5 µM; activity change, negative = cytotoxicity: at the top concentration
Method in brief: as §1

SMILES | activity change, negative = cytotoxicity | Potency
O=[N+]([O-])c1ccc(-[n+]2nc(-c3ccccc3)nn2-c2ccc(I)cc2)cc1 | -10.2% | 
COc1ccccc1NC(=O)Nc1ccc2ccccc2c1 | -16.7% | 
C=C(C)C(=O)OC1[C@@H]2C(=C)C(=O)O[C@@H]2C[C@@H](C)[C@@H]2C=CC(=O)[C@@]12C (some centres not stated) | -25.1% [at 38.5 µM] | 
CCC(C)n1cc(C)c2c(C(=O)NCc3c(C)cc(C)[nH]c3=O)cc(-c3ccc(N4CCNCC4)nc3)cc21 (configuration not stated) | 1.72% | 
CC(C)[C@@H](C)/C=C/[C@@H](C)[C@H]1CC[C@H]2C3=CC=C4C[C@@H](O)CC[C@]4(C)C3=CC[C@]12C | 3.34% | 
Cn1c(NC[C@@H](N)Cc2ccccc2)nc(-c2ccncc2)c(-c2ccc3ccccc3c2)c1=O | -4.28% | 
CCOC(=O)c1cnn(-c2ccc(NC(=O)C(Cl)=C(Cl)Cl)cc2)c1C(F)(F)F | -2.92% | 
COc1ccc(C(=O)N(CCC(C)C)Cc2nc(C)c(C)n2Cc2ccccc2C)c(OC)c1 | 0.169% | 
O=C(Nc1ccc(F)cc1)N1CCc2ccccc2C1c1ccc(C(F)(F)F)cc1 (configuration not stated) | 4.19% | 
Cc1ccc(C(=O)N2CCN(c3ccc([N+](=O)[O-])cc3)CC2)cc1Cl | -2.45% | 
CN(C)C(=O)c1cc2cnc(Nc3ccc(N4CCNCC4)cn3)nc2n1C1CCCC1 | -3.65% | 
C=C1/C(=C/C=C2\CCC[C@]3(C)[C@@H]([C@H](C)/C=C/C(=O)C4CC4)CC[C@@H]23)C[C@@H](O)C[C@@H]1O | 0.092% | 
CC(C)(C)c1ccc(-c2nc3ccccc3[nH]2)cc1 |  | 1.58 µM (active)
CCN1CCN(Cc2ccc(-c3cc4c(NC(C)c5ccccc5)ncnc4[nH]3)cc2)CC1 (configuration not stated) | -5.32% | 
CN1CCN(C(=O)c2ccc(Nc3nccc(-c4cccs4)n3)cc2Cl)CC1 | 4.6% | 
Cc1ccc(C2(COC(=O)C(C)C)CO2)c(OC(=O)C(C)C)c1 (configuration not stated) | -4.62% [at 38.5 µM] | 
CC1(C)CC23[C@@H]4CC(=O)[C@@H]2COC(=O)[C@@H]3CC[C@H]41 | -21.6% | 
COc1cc2ncnc(Oc3cccc(NC(=O)Nc4cc(C(C)(C)C(F)(F)F)on4)c3)c2cc1OC | -12% | 
CN(CCCNC(=O)c1ccc2nc3c(c(Cl)c2c1)CCCC3)Cc1ccccc1 | 0.0354% | 
CCN(CCCOc1ccc2c(Nc3cc(CC(=O)Nc4cccc(F)c4)[nH]n3)ncnc2c1)CCOP(=O)(O)O | -5.92% | 
CCN(CC)c1ccc(C(=C2C=CC(=[N+](CC)CC)C=C2)c2cc(S(=O)(=O)O)ccc2S(=O)(=O)[O-])cc1 |  | 28.2 µM (active)
O=C(NC(NC(=S)Nc1ccc(F)c([N+](=O)[O-])c1)C(Cl)(Cl)Cl)C(c1ccccc1)c1ccccc1 (configuration not stated) | -0.333% [at 25.3 µM] | 
CC1CCC2C(=CCC(O)C2(C)C)C1(C)Cc1c(O)cc(CO)c(C=O)c1O (configuration not stated) | -3.09% [at 38.5 µM] | 
CCCCn1c(-c2ccccc2)nc(-c2ccccc2)c1CN(Cc1ccc2c(c1)OCO2)Cc1ccc2c(c1)OCO2 | -0.161% | 
O=C(NCc1ccc(Oc2ccccc2)cc1)c1nc(-c2cc(Br)c(O)c(Br)c2)no1 | -0.379% | 
